# Bioassay records deposited in PubChem BioAssay by National Center for Advancing Translational Sciences (NCATS).
# An excerpt weighted towards active compounds, which were near 5.7% of everything screened.
# Giardia kill: kills Giardia lamblia; Giardia lamblia trophozoite viability; activity change, % at 7.66 µM, hits read low; actives 0.15% (n = 340,000); AID 540267; in the data active = activity change below about -80%; inconclusive = between about -30% and that limit;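 note: parasites exposed to compound for two days anaerobically before the ATP read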
#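 Viability, read as ATP luminescence: trophozoites at 100 cells/well, compound added, 48 hrs anaerobic at 37 deg C, then 15-30 min room-temperature development before reading.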
# PI4K2A block: inhibitors of human PI4K2A; Q9BTU6; purified PI4K2A, ADP-Glo luminescence, 1 h; hits give low values; activity change, negative = inhibition, % at 76.9 µM; actives 0.13% (n = 420,000); in the data active = activity change below about -50%; inconclusive = mostly about -30% to -49%;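 note: -100% = wells without enzyme as full effect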
# Target sequence (Q9BTU6 whole entry, looked up): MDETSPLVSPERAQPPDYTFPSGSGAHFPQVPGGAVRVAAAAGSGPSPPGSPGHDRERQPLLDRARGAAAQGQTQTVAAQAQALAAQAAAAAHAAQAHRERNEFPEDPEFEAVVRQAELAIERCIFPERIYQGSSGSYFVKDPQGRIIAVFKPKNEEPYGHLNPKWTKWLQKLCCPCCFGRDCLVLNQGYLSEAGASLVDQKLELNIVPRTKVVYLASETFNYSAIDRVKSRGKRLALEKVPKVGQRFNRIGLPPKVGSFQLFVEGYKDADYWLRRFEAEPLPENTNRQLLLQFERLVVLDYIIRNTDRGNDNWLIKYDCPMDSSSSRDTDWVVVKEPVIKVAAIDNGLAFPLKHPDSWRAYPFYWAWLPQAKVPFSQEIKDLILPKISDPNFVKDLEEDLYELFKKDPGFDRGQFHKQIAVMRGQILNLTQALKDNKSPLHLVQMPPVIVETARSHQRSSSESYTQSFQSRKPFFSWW
#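 ADP-Glo luminescence measured ADP generated by PI4K2A enzyme (4 ug/mL before mixing) with 1.2 mM PI substrate (pre-mix) and 300 microM ATP (pre-mix). Tris pH7.5 buffer with MgCl2, Triton X-100; 1 h reaction at ambient temperature.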
# KB-V1 cytotox: kills drug-selected multidrug resistant KB-V1 cells; KB-V1 MDR cells viability, CellTiter-Glo, 72 h; Potency, µM (top dose mostly 46.1 µM), hits mostly cytotoxic; actives 3.4% (n = 400,000); AID 1347076; note: potency is the fitted concentration of half-maximal effect; nearly all actives have a fitted effect of over 60% in size
#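 Compound-treated KB-V1 multidrug-resistant cells, 72 h, 37 degrees C; viability by CellTiter-Glo. Fitted qHTS curves give the values.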
# A549 viability: counter-screen for Nrf2 inhibitors: cytotoxicity in A549 cells | A549 ARE-Fluc cells, CellTiter-Fluor viability, 18-24 h | actives 0.16% (n = 390,000) | Potency, µM (series often up to 46 µM), without a hit: at the highest dose activity change, negative = cytotoxicity, usual class: inhibitors | AID 504648; note: potency is the fitted concentration of half-maximal effect
#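 A549 ARE-Fluc cells in 5% FBS OPTI-MEM, 5000 cells/well, rested 2 h then exposed to compounds in concentration-response for 18-24 h at 37 °C. Viability by CellTiter-Fluor fluorescence (Ex 405/Em 525) after 30 min; luciferase luminescence (BugLite, 15 min, RT) read afterwards.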
# KB-3-1 cytotox: KB-3-1 parental cell cytotoxicity; KB-3-1 viability, CellTiter-Glo ATP luminescence, 72 h; Potency, µM (highest dose often 46.1 µM), usual class: cytotoxic; actives 1.4% (n = 400,000); note: potency is the fitted concentration of half-maximal effect; nearly all actives have a fitted effect of over 60% in size
#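 Parental KB-3-1 viability, qHTS format: 72 h compound exposure, 37 °C; CellTiter-Glo; media-only wells and DMSO plates as controls; concentration-effect fits on corrected data.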
# Nrf2 block: blocks Nrf2 signaling; actives 2.1% (n = 360,000); AID 504444; A549 ARE-Fluc reporter, luciferase luminescence, 18-24 h; Potency, µM (titrated, usually from 46 µM), inactives show top-dose activity change, negative = inhibition, hits mostly inhibitors; note: potency is the fitted concentration of half-maximal effect; nearly all actives have a fitted effect of over 60% in size
#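 A549 ARE_Fluc cells (5000/well, 5% FBS OPTI-MEM) pre-incubated 2 h, then treated with compounds 18-24 h at 37C/5% CO2 in concentration-response. CellTiter-Fluor viability read first; BugLite luciferase luminescence after 15 min at room temperature gives Nrf2 activity.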
# Starred values were filed as active, the others as inactive; i = inactive; ? = inconclusive; nt = no result given; [ ] = remark or other dose. Unless noted, calls come from the whole dose curve; as a rule, active = well fitted curve in the direction sought with a large enough effect; inconclusive = small, poorly fitted or top-dose-only effect, or another doubt; inactive = no such curve, though single readings can be large; an effect the other way counts as inactive or inconclusive. Unless noted, % is set by controls: 0 for no effect and ±100 for the full control effect.
SMILES,Giardia kill,PI4K2A block,KB-V1 cytotox,A549 viability,KB-3-1 cytotox,Nrf2 block
N#Cc1ccc(NS(=O)(=O)c2ccc3c(c2)CCC(=O)N3)cc1,nt,nt,?,-3%,i,0%
CCC(C)NC(=O)CNc1nnnn1-c1ccccc1 (configuration not stated),nt,2,nt,nt,nt,nt
Cc1cccc(OCCCCc2c(C)n[nH]c2C)c1C,10,-1,16µM*,?,?,?
O=C(Nc1c(-c2ccc(F)cc2)nc2ncccn12)C1CC1,nt,-1,nt,nt,nt,nt
C=CCN1C(=O)[C@@H](CC(=O)NCC2CCCCC2)[C@]2(C(=O)OCC)CCCCC/C=C/12,nt,-4,nt,nt,nt,nt
c1cc(-c2nnc3n2N=C(c2ccc4c(c2)OCO4)CS3)ccn1,nt,0,nt,nt,nt,nt
Cn1c(-c2c(N)n(CCc3ccccc3)c3nc4ccccc4nc23)nc2ccccc21,10,-4,15µM*,3%,?,-3%
Cc1cc(CNC(=O)c2cccc([N+](=O)[O-])c2C)c2ccccc2n1,7,-2,5.8µM*,-6%,i,?
CCOC(=O)c1c(C)[nH]c(C)c1C(=O)COC(=O)/C=C/c1ccc(OC)cc1,-7,-2,13µM*,-17%,?,16%
O=C(CSc1cc(Cl)ccc1Cl)NC1CCCc2ccccc21 (configuration not stated),-14,-2,i,-14%,i,-17%
Cc1ccc(S(=O)(=O)N2CCCCC2)cc1NC(=O)CSCC(=O)O,-4,-2,i,1%,i,14%
O=C(NCc1ccncc1)C1CCN(S(=O)(=O)c2cccc(C(F)(F)F)c2)CC1,-14,4,?,-4%,i,-14%
Cc1cccc(-n2nc(C(=O)c3ccco3)cc(-c3nc4ccccc4[nH]3)c2=N)c1,-20,-1,i,?,i,2%
COc1ccc(C2=Nn3c(nnc3-c3ccccc3F)SC2)cc1OC1CCOC1 (configuration not stated),-29,1,21µM*,-10%,2.1µM*,-24%
CCCC/C=C1/[C@H](c2ccccc2)N(C)C2=N[C@H](c3ccccc3)CC(=O)N21,nt,1,nt,nt,nt,nt
CCN(CC)C(=O)c1cccc(-c2csc(C(O)c3ccc(OC)cc3)n2)c1 (configuration not stated),nt,-6,18µM*,nt,?,nt
Cc1ccc(Cn2ncc3c(N4CCOCC4)ncnc32)cc1,-17,0,?,-5%,i,2%
CCOC(=O)C1=C(C)N=c2s/c(=C\c3ccc(O)c([N+](=O)[O-])c3)c(=O)n2C1c1ccccc1OC (configuration not stated),?,2,?,-25%,?,-11%
CCOc1ccc(-n2nc3ccc(NC(=O)c4ccc(-c5cccc(Cl)c5)o4)cc3n2)cc1,nt,-4,nt,-15%,nt,15µM*
Cc1ccccc1NCC(=O)N/N=C/c1c(C)c(C(=O)c2ccc(Cl)cc2)n2ccccc12,-7,6,?,-2%,?,-1%
O=C(C1CCC(CNc2nc(=S)[nH]c3ccccc23)CC1)N1CCN(c2ccccn2)CC1 (configuration not stated),-8,7,2.6µM*,?,i,16µM*
c1ccc(-c2nc(NC3CCCC3)c3ccccc3n2)cc1,-22,-3,?,?,?,23µM*
O=C(c1ccc(Sc2cccc(Cl)c2)c([N+](=O)[O-])c1)N1CCN(c2ccccn2)CC1,-4,7,?,-12%,i,16µM*
N#Cc1ccc(C(=O)NCC(=O)OC(C(=O)Nc2cc(C(F)(F)F)ccc2Cl)c2ccccc2)cc1 (configuration not stated),nt,nt,nt,17%,nt,9%
NC(=O)c1ccc(NC(=O)CCc2nc3ccccc3s2)cc1,2,-3,?,9%,i,19%
SMILES,Giardia kill,PI4K2A block,KB-V1 cytotox,A549 viability,KB-3-1 cytotox,Nrf2 block
O=[N+]([O-])c1cc(-n2cccc2)ccc1N1CCOCC1,34,2,6.5µM*,-14%,?,-11%
O=C(Nc1ccc(-c2nc3ccccc3[nH]2)cc1)c1ccc2c(c1)OCCO2,nt,nt,i,nt,?,nt
COc1ccc(OC2CCN(S(=O)(=O)c3ccc(F)cc3)CC2)cc1,-16,4,i,18%,i,-25%
CC(=O)c1cccc(NC(=O)Nc2ccc3c(c2)N(C)C(=O)CS3)c1,4,10,?,-1%,i,13µM*
COC(=O)c1ccc(NC(=O)CC2C(=O)N(c3cccc(OC)c3)C(=O)N2Cc2ccco2)cc1 (configuration not stated),nt,-4,nt,-9%,nt,18%
O=c1c2cccnc2[nH]c(=S)n1CCCN1CCN(c2ccccc2F)CC1,-1,5,i,0%,13µM*,0%
Cc1c[nH]c2cccc(-c3cc4ccccc4o3)c12,nt,-7,nt,nt,nt,nt
CC(C)COc1ccc(C(=O)Nc2scc(-c3ccc(Cl)cc3Cl)c2C(N)=O)cc1,-19,7,3.7µM*,6%,3.3µM*,?
CCn1c(SCC(=O)N/N=C/c2ccc(C)s2)nc2ccccc21,6,0,?,-7%,13µM*,3%
COc1ccc(S(=O)(=O)N2CCC(C(=O)NCCc3ccccc3)CC2)cc1OC,-2,-1,i,5%,i,8%
COc1ccc(OC)c(C2CC(=O)c3c([nH]c(C(=O)OC(C)C)c3C)C2)c1 (configuration not stated),1,-3,0.52µM*,?,0.46µM*,-3%
O=C(CSc1nccn1Cc1ccc(F)cc1)Nc1ccc2c(c1)OCCO2,nt,-2,nt,-3%,nt,nt
COc1ccc2oc3cc(C)[n+]([O-])c(-c4ccc(C)cc4)c3c2c1,5,1,5.8µM*,?,?,26µM*
CS(=O)(=O)N(CC(=O)NCCc1ccccc1)C1CCCCC1,7,-2,23µM*,2%,i,3%
COc1ccccc1NS(=O)(=O)c1cc(-c2cc(C)no2)ccc1OC,18,-1,i,-2%,i,?
CC12CCC(C(=O)N3CCCc4ccccc43)(CC1=O)C2(C)C (configuration not stated),4,3,16µM*,-12%,i,1%
O=[N+]([O-])c1ccc(O)c(/C=N/Nc2ccccn2)c1,0,-5,i,15µM*,?,?
O=C(/C=C/c1ccccc1Cl)Nc1cccc(S(=O)(=O)NC2=NCCCCC2)c1,-21,-5,i,?,?,9.2µM*
N#Cc1c(N)n(CCNC(=O)c2ccc(Cl)cc2)c2nc3ccccc3nc12,9,6,i,10%,i,9.2µM*
C[C@@H]1CC[C@]2(C(=O)O)CC[C@]3(C)C(=CCC4[C@]56CC[C@@](O)(OC5)C(C)(C)C6CC[C@]43C)C2[C@H]1C (some centres not stated),-11,6,i,-25%,i,15µM*
